The target in test [1] is Mitogen-activated protein kinase kinase kinase kinase 4 (Homo sapiens) (UniProt O95819). The note with it: at 1 µM.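 Also: reported figure is an averaged inhibition value.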
The target in test [2] is Dual specificity mitogen-activated protein kinase kinase 1 (Homo sapiens) (UniProt Q02750). The note with it: at 0.1 µM.
For test [3] the target is unchanged. As to conditions: at 1 µM.
Test [4] deals with Misshapen-like kinase 1 (Homo sapiens) (UniProt Q8N4C8). The note with it: at 0.1 µM.
For test [5] the target is unchanged. The note with it: at 1 µM.
Test [6] addresses T1, Serine/threonine-protein kinase 4 (Homo sapiens) (UniProt Q13043).
T1 sequence (whole entry): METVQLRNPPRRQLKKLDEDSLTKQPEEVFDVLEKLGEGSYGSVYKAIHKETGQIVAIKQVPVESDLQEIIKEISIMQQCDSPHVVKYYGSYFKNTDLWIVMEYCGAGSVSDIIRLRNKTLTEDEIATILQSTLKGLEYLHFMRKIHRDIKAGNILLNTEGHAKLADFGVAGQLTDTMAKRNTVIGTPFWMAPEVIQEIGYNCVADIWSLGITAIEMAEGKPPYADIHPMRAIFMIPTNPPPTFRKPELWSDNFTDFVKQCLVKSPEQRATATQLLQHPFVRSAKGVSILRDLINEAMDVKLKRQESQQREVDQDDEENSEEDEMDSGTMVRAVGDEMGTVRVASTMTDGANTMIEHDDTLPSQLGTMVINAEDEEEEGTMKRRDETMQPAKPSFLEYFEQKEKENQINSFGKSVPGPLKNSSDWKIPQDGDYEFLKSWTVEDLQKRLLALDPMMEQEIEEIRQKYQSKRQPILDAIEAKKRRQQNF
As to conditions: at 0.1 µM.

The target in test [7] is T1, Serine/threonine-protein kinase 4 (Homo sapiens). The note with it: at 1 µM.
For test [8], the target named is T2, Serine/threonine-protein kinase 3 (Homo sapiens) (UniProt Q13188).
T2 sequence (whole entry): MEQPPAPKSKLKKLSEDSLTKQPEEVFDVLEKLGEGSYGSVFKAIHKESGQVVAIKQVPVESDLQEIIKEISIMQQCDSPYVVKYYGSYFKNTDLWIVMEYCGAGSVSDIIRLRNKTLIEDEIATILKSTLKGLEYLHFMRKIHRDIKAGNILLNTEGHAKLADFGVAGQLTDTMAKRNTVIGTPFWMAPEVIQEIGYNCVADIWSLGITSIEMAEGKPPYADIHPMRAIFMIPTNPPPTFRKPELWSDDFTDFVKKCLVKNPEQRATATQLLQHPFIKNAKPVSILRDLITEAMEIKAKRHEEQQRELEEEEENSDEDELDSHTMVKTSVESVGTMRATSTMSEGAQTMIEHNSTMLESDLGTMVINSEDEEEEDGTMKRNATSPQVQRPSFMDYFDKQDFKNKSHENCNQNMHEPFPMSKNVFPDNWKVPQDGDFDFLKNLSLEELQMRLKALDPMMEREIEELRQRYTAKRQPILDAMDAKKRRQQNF
The note with it: at 0.1 µM.

For test [9], the target named is T2, Serine/threonine-protein kinase 3 (Homo sapiens). As to conditions: at 1 µM.
The target in test [10] is Serine/threonine-protein kinase 26 (Homo sapiens) (UniProt Q9P289). As to conditions: at 0.1 µM.
Serine/threonine-protein kinase 26 (Homo sapiens), sequence (Q9P289 2-416 limits assumed): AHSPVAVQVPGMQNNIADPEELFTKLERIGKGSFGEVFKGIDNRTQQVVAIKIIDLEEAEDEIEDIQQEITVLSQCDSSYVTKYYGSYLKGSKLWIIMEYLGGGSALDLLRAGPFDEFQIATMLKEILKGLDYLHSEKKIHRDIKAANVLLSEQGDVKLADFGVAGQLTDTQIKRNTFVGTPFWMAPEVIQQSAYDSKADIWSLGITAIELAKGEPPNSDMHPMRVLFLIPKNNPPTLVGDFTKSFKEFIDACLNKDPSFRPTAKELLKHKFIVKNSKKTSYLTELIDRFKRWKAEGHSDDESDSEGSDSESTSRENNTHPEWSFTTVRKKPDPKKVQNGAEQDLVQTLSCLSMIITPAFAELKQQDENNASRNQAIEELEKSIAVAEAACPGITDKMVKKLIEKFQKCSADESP

Dual specificity mitogen-activated protein kinase kinase 1 (Homo sapiens), sequence (Q02750 whole entry): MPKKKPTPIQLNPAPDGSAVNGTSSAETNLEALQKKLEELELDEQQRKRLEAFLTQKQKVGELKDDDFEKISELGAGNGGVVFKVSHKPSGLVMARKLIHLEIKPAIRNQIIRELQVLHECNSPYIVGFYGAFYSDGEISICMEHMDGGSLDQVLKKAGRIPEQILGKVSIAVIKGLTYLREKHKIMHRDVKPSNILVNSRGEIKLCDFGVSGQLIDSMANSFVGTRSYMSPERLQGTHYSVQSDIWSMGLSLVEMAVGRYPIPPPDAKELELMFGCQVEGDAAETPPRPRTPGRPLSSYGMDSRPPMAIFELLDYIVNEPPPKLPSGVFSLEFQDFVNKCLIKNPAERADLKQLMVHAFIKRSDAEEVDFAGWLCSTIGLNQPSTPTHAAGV
Mitogen-activated protein kinase kinase kinase kinase 4 (Homo sapiens), sequence (O95819 2-1239 limits assumed): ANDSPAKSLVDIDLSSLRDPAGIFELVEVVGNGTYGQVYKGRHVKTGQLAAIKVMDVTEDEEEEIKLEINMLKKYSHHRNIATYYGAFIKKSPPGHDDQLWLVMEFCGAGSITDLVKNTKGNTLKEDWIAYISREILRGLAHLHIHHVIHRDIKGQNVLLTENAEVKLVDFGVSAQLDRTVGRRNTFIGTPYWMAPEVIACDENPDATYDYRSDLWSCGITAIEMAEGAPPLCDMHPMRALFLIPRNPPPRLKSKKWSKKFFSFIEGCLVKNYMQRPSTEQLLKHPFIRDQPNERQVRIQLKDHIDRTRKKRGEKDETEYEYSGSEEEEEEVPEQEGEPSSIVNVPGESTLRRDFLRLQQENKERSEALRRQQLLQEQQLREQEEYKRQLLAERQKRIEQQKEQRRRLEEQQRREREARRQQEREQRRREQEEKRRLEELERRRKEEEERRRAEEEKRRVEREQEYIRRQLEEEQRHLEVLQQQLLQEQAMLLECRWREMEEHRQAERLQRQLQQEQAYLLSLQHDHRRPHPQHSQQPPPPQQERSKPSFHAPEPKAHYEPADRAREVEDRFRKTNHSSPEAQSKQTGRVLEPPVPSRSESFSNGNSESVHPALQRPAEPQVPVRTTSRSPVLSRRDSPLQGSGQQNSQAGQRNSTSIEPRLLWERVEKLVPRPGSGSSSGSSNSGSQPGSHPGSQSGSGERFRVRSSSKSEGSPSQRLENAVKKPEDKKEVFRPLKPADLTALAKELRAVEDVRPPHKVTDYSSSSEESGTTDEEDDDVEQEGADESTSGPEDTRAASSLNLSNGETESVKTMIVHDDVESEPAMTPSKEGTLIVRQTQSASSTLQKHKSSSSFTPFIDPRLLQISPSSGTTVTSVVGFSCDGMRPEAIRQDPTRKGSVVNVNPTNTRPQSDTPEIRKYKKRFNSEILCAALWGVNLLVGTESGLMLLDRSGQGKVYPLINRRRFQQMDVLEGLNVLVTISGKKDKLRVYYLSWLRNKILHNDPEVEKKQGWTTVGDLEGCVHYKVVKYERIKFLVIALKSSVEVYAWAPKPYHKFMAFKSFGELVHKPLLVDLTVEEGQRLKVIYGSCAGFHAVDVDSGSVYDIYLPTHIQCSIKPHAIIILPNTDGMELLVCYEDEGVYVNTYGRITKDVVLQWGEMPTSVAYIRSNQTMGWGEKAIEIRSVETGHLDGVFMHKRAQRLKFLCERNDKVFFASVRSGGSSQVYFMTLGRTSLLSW
Misshapen-like kinase 1 (Homo sapiens), sequence (Q8N4C8 whole entry, looked up): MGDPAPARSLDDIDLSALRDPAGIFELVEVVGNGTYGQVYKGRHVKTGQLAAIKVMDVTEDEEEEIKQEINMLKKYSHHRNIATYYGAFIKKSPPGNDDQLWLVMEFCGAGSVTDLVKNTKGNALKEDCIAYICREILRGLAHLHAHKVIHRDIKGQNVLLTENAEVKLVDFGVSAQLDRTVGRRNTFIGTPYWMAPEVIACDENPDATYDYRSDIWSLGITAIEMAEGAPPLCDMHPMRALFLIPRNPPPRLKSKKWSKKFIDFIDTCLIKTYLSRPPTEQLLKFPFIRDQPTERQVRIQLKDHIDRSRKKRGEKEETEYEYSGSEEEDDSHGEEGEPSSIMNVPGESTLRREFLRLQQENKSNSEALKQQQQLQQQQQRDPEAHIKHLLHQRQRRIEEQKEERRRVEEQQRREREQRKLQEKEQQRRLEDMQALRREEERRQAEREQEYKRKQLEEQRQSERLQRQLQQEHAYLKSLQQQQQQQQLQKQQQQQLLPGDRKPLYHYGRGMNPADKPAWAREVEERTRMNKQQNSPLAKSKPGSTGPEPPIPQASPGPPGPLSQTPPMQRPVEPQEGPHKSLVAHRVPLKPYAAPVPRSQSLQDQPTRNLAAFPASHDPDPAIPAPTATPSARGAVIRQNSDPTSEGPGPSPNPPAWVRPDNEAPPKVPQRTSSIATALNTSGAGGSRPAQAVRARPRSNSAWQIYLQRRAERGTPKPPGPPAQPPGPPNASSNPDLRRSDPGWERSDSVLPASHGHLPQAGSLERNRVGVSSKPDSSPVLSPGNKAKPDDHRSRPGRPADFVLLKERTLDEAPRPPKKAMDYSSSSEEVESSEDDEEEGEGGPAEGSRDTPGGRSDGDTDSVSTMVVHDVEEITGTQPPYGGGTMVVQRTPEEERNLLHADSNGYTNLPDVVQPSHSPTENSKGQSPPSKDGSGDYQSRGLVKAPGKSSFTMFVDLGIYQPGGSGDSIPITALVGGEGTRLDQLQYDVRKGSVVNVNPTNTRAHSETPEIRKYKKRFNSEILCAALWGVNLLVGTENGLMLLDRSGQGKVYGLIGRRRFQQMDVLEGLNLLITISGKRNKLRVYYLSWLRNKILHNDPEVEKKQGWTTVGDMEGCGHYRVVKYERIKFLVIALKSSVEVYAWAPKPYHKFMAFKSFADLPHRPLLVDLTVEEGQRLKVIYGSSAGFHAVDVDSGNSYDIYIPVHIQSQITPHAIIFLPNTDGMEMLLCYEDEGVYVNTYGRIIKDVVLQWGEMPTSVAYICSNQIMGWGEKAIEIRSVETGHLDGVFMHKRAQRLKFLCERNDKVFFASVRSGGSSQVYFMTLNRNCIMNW

In general, inhibition refers to the relative decrease from the control value, in per cent. Turning to `Fc1cccc(COc2ccc(Nc3ncnc4sc(-c5ccco5)cc34)cc2Cl)c1`, the inhibition came out at 6.92% in test [1]; 5.47% in [2]; 3.29% in [3]; 6.46% in [4]; 7.36% in [5]; 4.94% in [6]. The inhibition in [7] was 8.32%; in [8], 6.61%; in [9] it was 8.59%; in [10] it was -1.76%.
`NS(=O)(=O)c1ccc(Nc2ncc(-c3ccccc3)o2)cc1`: the inhibition in test [1] stood at 58.6%; in [2], 2.3%; in [3] it was 2.12%; in [4], 8.89%; in test [5] it was 41.9%; in test [6] it was 6.4%. The inhibition is 10.2% in [7], 7.3% in test [8], 8.38% in test [9] and -1.93% in [10].
With `CC(C)(CO)CNC(=O)c1ccc2c(c1)/C(=N/Nc1ccc(S(N)(=O)=O)cc1)C(=O)N2`, the inhibition turned out to be 18.8% in test [1]; 6.31% in [2]; 43.1% in [3]; 1.9% in test [4]; 13.1% in test [5]; 40.7% in test [6]. Further, the inhibition in test [7] is 80.2%; in [8], 31.6%; in [9], 77.1%; in test [10], 0.44%.
For `COc1cc(N2CCN(C(C)C)CC2)ccc1Nc1nc(Nc2ccc(F)cc2C(N)=O)c2cc[nH]c2n1`, the inhibition was 68.1% in test [1]; 2.21% in [2]; 15.6% in [3]; 14.2% in test [4]; 55% in [5]; 5.27% in test [6]. Further, the inhibition worked out at 25.2% in test [7], 4.27% in test [8], 10.3% in [9] and 0.23% in test [10].
Consider `Clc1ccc(-c2nn3ncccc3c2-c2ccnc(Nc3ccccc3)n2)cc1`, for which the inhibition was found to be 39.9% in [1]; 1.32% in [2]; 2.28% in [3]; 5.91% in [4]; 33% in test [5]; 0.77% in [6]. The inhibition was 0.46% in [7], -0.25% in [8], -0.67% in test [9] and 1.4% in [10].
Turning to `CCCN1CCC(c2ccc(Nc3nc(Nc4cc(F)ccc4C(N)=O)c4cc[nH]c4n3)c(OC)c2)CC1`, the inhibition was determined as 78.9% in test [1]; 9.27% in [2]; 37.7% in [3]; 21.8% in test [4]; 70.2% in test [5]; 10.6% in test [6]. Further, the inhibition in [7] is 43.9%; in test [8] it was 5.71%; in test [9], 13.8%; in [10], -0.72%.
Take `CC(C)COC(=O)c1ccc2c(c1)/C(=C/Nc1ccc(S(N)(=O)=O)cc1)C(=O)N2`: the inhibition in test [1] was found to be 65.3%; in test [2], 3.79%; in [3] it was 33.7%; in test [4], 10.3%; in test [5], 53.8%; in [6], 46.2%. For the same compound, the inhibition in test [7] is 81.5%; in [8], 34%; in test [9], 77.9%; in [10] it was -0.24%.
With `Nc1ncc(-c2cccc(S(N)(=O)=O)c2)c2scc(-c3ccc(F)c(Cl)c3)c12`, the inhibition in test [1] was found to be 92.6%; in [2] it was 3.89%; in [3], 6.87%; in test [4], 70.9%; in [5] it was 91.6%; in test [6], 4.66%. Further, the inhibition in [7] was 6.44%; in test [8], 7.02%; in test [9] it was 6.15%; in test [10], -0.08%.
As for `CC(=O)NCc1cccc(C#Cc2cncnc2Nc2ccc(OCc3cccc(F)c3)c(Cl)c2)c1`, the inhibition in test [1] stood at 7.74%; in [2] it was 1.45%; in test [3], 1.08%; in [4], 2.48%; in test [5] it was 8.64%; in test [6] it was 1.57%. The inhibition is 5.79% in [7], 0.67% in test [8], 3.55% in [9] and -0.27% in test [10].
`CCn1c(-c2nonc2N)nc2c(C#CC(C)(C)O)nc(OC[C@H](N)c3ccccc3)cc21`: the inhibition in test [1] was found to be 35.1%; in test [2] it was 2.26%; in test [3] it was 4.39%; in test [4] it was 6.18%; in [5] it was 21.1%; in test [6], 7.92%. The inhibition is 42.7% in test [7], 9.64% in test [8], 42.4% in test [9] and -0.06% in test [10].
Regarding `CN1CCC(n2cnc(-c3ccc(F)cc3)c2-c2ccnc(N)n2)CC1`, the inhibition was 12% in [1]; 3.26% in test [2]; 3.41% in test [3]; 4.61% in test [4]; 11% in test [5]; 2.73% in test [6]. Also, the inhibition was 7.85% in test [7], 3.58% in [8], 6.77% in test [9] and -1.05% in test [10].
For the compound `c1cc(-c2cnn3nc(N4CCOCC4)ccc23)nc(NC2CC2)n1`, the inhibition in [1] came out at 20.9%; in [2], 4.84%; in test [3], 9.33%; in test [4], 4.94%; in [5] it was 13.9%; in test [6] it was 7.25%. The inhibition in test [7] is 10.3%; in test [8], 8.19%; in test [9], 8.11%; in [10] it was -0.92%.
On to `CS(=O)(=O)CCNCc1coc(-c2ccc3ncnc(Nc4ccc(OCc5ccccc5)cc4)c3c2)c1`, for which the inhibition in test [1] came out at 7.26%; in test [2], 2.33%; in [3] it was 3.36%; in [4], 5.08%; in test [5], 4.66%; in test [6] it was 2.75%. The inhibition in test [7] was 3.41%; in test [8] it was 4.25%; in test [9], 3.71%; in test [10] it was -2.22%.
Regarding `CCn1cc(-c2ccnc3[nH]ccc23)c(-c2cccc(NC(=O)Nc3ccc(OCc4ccccc4)cc3)c2)n1`, the inhibition in test [1] came to 27.8%; in test [2] it was 0.08%; in [3], 1.59%; in test [4], 3%; in test [5] it was 30.9%; in test [6], 1.36%. In addition, the inhibition in test [7] was 1.63%; in [8], 2.37%; in test [9], 2.77%; in test [10], 0.67%.
Regarding `COc1ccc(CNC(=O)c2ccc(-c3cc(-c4nnc(C)o4)ccc3C)cc2)cc1`, the inhibition in test [1] was 16.3%; in [2] it was 3.35%; in test [3] it was 0.16%; in test [4], 3.36%; in test [5], 12.7%; in test [6], 7.99%. Besides, the inhibition came out at 14.7% in test [7], 6.56% in test [8], 13.6% in [9] and 3.07% in test [10].
Consider `FC(F)(F)c1cccc(-c2nn3ncccc3c2-c2ccnc(Nc3ccc4c(c3)OCCO4)n2)c1`, for which the inhibition in [1] stood at 58.1%; in [2], 2.31%; in [3], 4.08%; in [4], 9.69%; in test [5] it was 55.8%; in test [6], 4.33%. The inhibition in test [7] is 6.24%; in [8], 5.41%; in test [9], 4.99%; in test [10], -0.12%.
`COc1ccc(-c2cc(-c3c[nH]nc3-c3ccccn3)ccn2)cc1`: the inhibition in [1] was found to be 80.3%; in [2], 6.36%; in test [3], 4.25%; in test [4], 24.6%; in [5], 72.7%; in [6], 7.65%. Further, the inhibition in test [7] was 10.6%; in test [8] it was 9.35%; in test [9], 10.1%; in test [10] it was -2.95%.
For `NC(=O)c1sc(-n2cnc3ccc(C(F)(F)F)cc32)cc1OCc1ccccc1Br`, the inhibition in test [1] was 10.4%; in test [2] it was 4.95%; in test [3], 5.45%; in test [4], 4.02%; in test [5], 11%; in test [6], 2.27%. Moreover, the inhibition in test [7] was 3.83%; in [8] it was 3.43%; in [9] it was 4.74%; in test [10] it was -0.65%.
On to `COc1ccc(-c2cc3c(N)ncnc3o2)cc1`, for which the inhibition in test [1] is 9.41%; in [2] it was -0.07%; in [3], 1.35%; in test [4], 1.42%; in [5], 6.5%; in [6] it was -2%. In addition, the inhibition in test [7] was -0.96%; in test [8], -3.02%; in test [9] it was -0.72%; in [10], 1.44%.
